These results are taken from PubChem BioAssay AID628 (Vanderbilt High Throughput Screening Facility, 2007).

SMILES strings stand for the structures. Screen size: about 64,000 compounds; about 2,200 (3.4%) were called active. Only a selection was taken, and actives are over-represented in it overall. Unmarked numbers belong to inactive results.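 The calls were made as follows: active = calcium fluorescence response, raw or row-and-column corrected B-score, differing from the plate sample mean either way at a set confidence level, mostly lower; inactive = the rest.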

For the test, the target named is Muscarinic acetylcholine receptor M1 (Rattus norvegicus) (UniProt P08482). As to the kind of experiment: antagonists of rat M1 muscarinic receptor (AID 628). As to conditions: CHO-M1 cells, Fluo-4 calcium, ACh EC80 antagonist mode; at 10 µM; hits give low values.
Chain of Muscarinic acetylcholine receptor M1 (Rattus norvegicus) (P08482 whole entry, looked up): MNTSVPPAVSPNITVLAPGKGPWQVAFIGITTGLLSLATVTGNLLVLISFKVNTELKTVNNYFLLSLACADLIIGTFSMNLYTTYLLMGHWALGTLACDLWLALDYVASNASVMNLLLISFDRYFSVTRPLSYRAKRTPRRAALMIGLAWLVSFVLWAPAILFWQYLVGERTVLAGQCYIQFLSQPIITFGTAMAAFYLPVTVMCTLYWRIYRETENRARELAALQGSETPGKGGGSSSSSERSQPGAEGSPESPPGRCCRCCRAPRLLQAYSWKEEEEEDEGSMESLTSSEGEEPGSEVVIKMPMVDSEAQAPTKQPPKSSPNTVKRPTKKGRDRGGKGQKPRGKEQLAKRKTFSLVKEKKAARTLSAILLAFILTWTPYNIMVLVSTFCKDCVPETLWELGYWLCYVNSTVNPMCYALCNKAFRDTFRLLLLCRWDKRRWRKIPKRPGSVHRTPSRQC
Consider `COC(=O)C(C)Sc1ccc2nnc(-c3cccc(F)c3)n2n1` (stereo not drawn), for which the B-score was -0.0277. Next, `Cc1ccccc1C(OCC(O)CN1CCCCC1CCO)c1ccccc1` (stereo not drawn): -3.65 (active); `O=S1(=O)CC(NCc2ccccc2)C(Nc2ccc(Cl)cc2)C1` (stereo not drawn): -0.75.

`CCOC(=O)C1CCCN(C(=O)C2CCN(c3nnc(-n4cccc4)s3)CC2)C1` (stereo not drawn): the B-score was -0.147. Next, `CC(C)NS(=O)(=O)c1ccc(NC(=O)c2cccnc2)cc1`: 1.03; `CC(C)(C)n1nnnc1C(c1cccs1)N(Cc1cccnc1)CC1CCCO1` (stereo not drawn): -5.58 (active).

As for `CN(CCCC(=O)Nc1nccs1)S(=O)(=O)c1ccc(Cl)cc1`, the B-score is 0.248. Next, `O=c1c(-c2ccccc2)coc2c(CN3CCOCC3)c(O)ccc12`: -0.686. Turning to `COc1ccccc1N1CCN(C(=O)CSc2nnc(-c3ccoc3C)o2)CC1`, the B-score is -1.48. Turning to `Cc1nn(CC(=O)Nc2ccc3c(c2)nc(CN2CCCCC2)n3C)c(=O)c2ccccc12`, the B-score was -0.553. In the case of `O=C(C1CC1)N1CCN=C1SCc1ccc(Cl)cc1` it was 0.588. Next, `O=S(=O)(CCc1nc2ccccc2o1)c1ccc(Cl)cc1`: -2.24 (active); `O=C(COc1ccc(Cl)cc1)Nc1ccccc1CO`: 0.609; `Cc1ccc2oc(=O)c3cnn(CC(=O)N4CCN(c5ccccn5)CC4)c3c2c1`: 0.00225. Turning to `Cc1cc(C)n(-c2nc(SCC(=O)N3CCCC3)c3c4c(sc3n2)CCCC4)n1`, the B-score is -2.83 (active). On to `CCn1cc(NC(=O)Nc2ccc(OC)c(OC)c2)c(C(N)=O)n1`, for which the B-score was -0.416. As for `Nc1nnc(SCCN2C(=O)c3ccccc3S2(=O)=O)s1`, the B-score was 2.64 (active).

For `CCOC(=O)c1c(C2CC2)csc1NC(=O)CSCc1c(C)noc1C`, the B-score is -0.892. In the case of `CC(=O)N1CCN(C(=O)c2cccc(S(=O)(=O)Nc3ccc(C)cc3)c2)CC1` it was -0.171; in that of `CCOC(=O)c1cccc(NC(=O)CN(c2ccc(C)cc2)S(=O)(=O)c2c(C)noc2C)c1`, -0.345.

Consider `CCCC(=O)Nc1ccc(Cl)c(NC(=O)c2ccc(Br)o2)c1`, for which the B-score was 0.768. In the case of `CCCCCOC(=O)NCCOC(=O)Nc1ccc(C(=O)OCC)cc1` it was -2.48 (active). Next, `Cc1c(C(=O)OCC(=O)N(CCC#N)c2ccccc2)oc2c1ccc1ccccc12`: 0.252; `CN(C)Cc1c(C#N)c2ccccc2n1C`: 0.566. As for `COc1ccc(CCNC(=O)CCn2c(=O)oc3ccccc32)cc1OC`, the B-score is 0.0532. In the case of `CN(C)[C@@H]1C(=O)C(C(N)=O)=C(O)[C@@]2(O)C(=O)C3=C(O)c4c(O)ccc(Cl)c4[C@@H](O)[C@H]3C[C@@H]12`, the B-score was -15.3 (active). `O=C(CSc1nc2ccccc2[nH]1)c1cccs1`: the B-score was 0.722.

Regarding `Brc1ccc(Nc2c3c(nc4ncnn24)CCC3)cc1`, the B-score is 0.669.

`O=C(c1ccc(-n2cnnn2)cc1)N1CCN(C(c2ccccc2)c2ccccc2)CC1`: the B-score was -10.9 (active). With `CCCN1CCN(CCCNC(=O)CN2C(=O)COc3ccccc32)CC1`, the B-score was 0.138. Next, `CCSc1nc(=S)n(CC)c(C)c1C(C)=O`: -0.669. On to `O=S(=O)(Nc1ccc2nc(-c3ccco3)[nH]c2c1)c1ccccc1`, for which the B-score was -0.153. For the compound `Cc1cccc2cc(CN(Cc3cccs3)C(c3nnnn3C3CCCC3)C(C)C)c(=O)[nH]c12` (stereo not drawn), the B-score is 0.279.

`CCc1ccc(-c2nnn(Cc3nn[nH]n3)n2)cc1`: the B-score is 0.0832. In the case of `Cn1c(=O)c(=O)n(C)c2cc(S(=O)(=O)NCCc3ccccc3)ccc21`, the B-score is 0.991. For the compound `CC1CN(c2cc(=O)n(Cc3ccc(F)cc3)c(=O)[nH]2)CC(C)O1` (stereo not drawn), the B-score is -0.0281. As to `CCC(=O)c1ccc(OCC(O)CN2CC(C)OC(C)C2)cc1` (stereo not drawn), the B-score was 0.0196. In the case of `CCC(C(=O)OCCN(CC)CC)c1ccccc1` (stereo not drawn) it was -11.7 (active). For `CCC1C(C#N)=C(SC)NC2=C1C(=O)CC(C)(C)C2` (stereo not drawn), the B-score was -0.0322.

In the case of `CC1CCCN(Cc2nc3c(c(=O)n(C)c(=O)n3C)n2Cc2cccc3ccccc23)C1` (stereo not drawn), the B-score was 0.779. Next, `CCCN1CC=C2C(C#N)=C(N)C(C#N)(C#N)C(c3cc(OC)ccc3OC)C2C1` (stereo not drawn): -2.33 (active); `CCOc1ccccc1NC(=O)C1CCC(CNc2c(N3CCOCC3)c(=O)c2=O)CC1` (stereo not drawn): 0.744; `O=C(c1cccc(S(=O)(=O)N2CCOCC2)c1)N1CCOCC1`: 0.238.

With `CCOc1cc(S(=O)(=O)NCc2ccc3c(c2)OCO3)ccc1F`, the B-score was 0.637. On to `CCn1c(SCC(=O)Nc2ccccc2F)nc2c(c1=O)SC(C)C2` (stereo not drawn), for which the B-score was -0.377. Regarding `COc1ccc(-c2c(C)nn3c(N4CCC(C(=O)N5CCCCC5)CC4)cc(C)nc23)cc1OC`, the B-score was -0.265. `CC(C)OCCCNc1nc2c(c(=O)n(Cc3ccccc3F)c(=O)n2C)n1C`: the B-score is -0.366.

On to `COc1cccc2sc(Nc3nc(C)c(C(C)=O)s3)nc12`, for which the B-score was -5.09 (active). Next, `COc1cccc(-c2nnc(N(C)C(=O)c3ccno3)s2)c1`: 0.344; `Cc1ccccc1N1C(=O)C2ON(c3ccccc3)C(c3ccncc3)C2C1=O` (stereo not drawn): -0.292; `Cc1ccc(C(C(=O)NC2CCCC2)N(Cc2ccco2)C(=O)CCC(=O)Nc2ccccn2)cc1` (stereo not drawn): -0.0611. In the case of `COc1ccc(-c2nnn(Cc3nc(N)nc(N4CCCCC4)n3)n2)cc1` it was -1.19 (active); in that of `Fc1ccc2[nH]c3c(N4CCN(Cc5ccc6c(c5)OCO6)CC4)ncnc3c2c1`, -0.265; in that of `Cc1ccc(C(=O)NC2CC(C)(C)NC(C)(C)C2)c(C)c1`, 0.35.

As for `CCOc1ccc(-c2nnn(CC(=O)N3CCN(c4ccc(OC)cc4)CC3)n2)cc1OCC`, the B-score is 0.00223. Next, `Cc1cc(C)c2[nH]c(=O)c(C(c3nnnn3Cc3ccc4c(c3)OCO4)N3CCCC3)cc2c1` (stereo not drawn): 0.419; `CCc1ccccc1N(CC(=O)NCCSCc1ccco1)S(C)(=O)=O`: 0.00624. `COc1cc(OC)c(NC(=O)c2ccc(Br)o2)cc1Cl`: the B-score was 0.263. `Fc1ccccc1C(c1nnnn1Cc1ccc2c(c1)OCO2)N1CCN(Cc2ccccc2)CC1` (stereo not drawn): the B-score is 0.889 (active). For `COc1cc(OC)c(C(=O)NC2CCCCCC2)cc1OC`, the B-score is -1.64. Consider `CSc1nnc2c(n1)OC(c1cn(C)c3ccccc13)N(C(C)=O)c1ccccc1-2` (stereo not drawn), for which the B-score is -0.0695. In the case of `CC(C)Oc1ccc(C2NC(=O)NC2=O)cc1` (stereo not drawn), the B-score is -0.129. Take `COC(=O)C1(S(=O)(=O)C2(C(=O)OC)CCCC2)CCCC1`: the B-score was -0.00987. In the case of `CCOC(=O)c1[nH]c2ccc(OC)cc2c1NC(=O)N1CCOCC1` it was 0.577; in that of `CC(Nc1nc(N2CCCC2)nc2ccccc12)c1ccccc1` (stereo not drawn), -1.8; in that of `c1ccc(-c2cc(-c3nnc4sc(-c5ccccn5)nn34)[nH]n2)cc1`, -2.66 (active).

As for `Cn1c(-c2ccc(F)cc2)cnc1SCC(=O)NCc1ccco1`, the B-score was 0.325. Next, `CCn1c(SCC(=O)Nc2cc(C)ccc2C)nnc1-c1cnccn1`: 0.583; `CC(C)Oc1ccc(C(=O)Nc2cc(=O)n(C)c(=O)n2C)cc1`: -0.0919.

For the compound `CC(=O)NCC(=O)N(C)C(C(=O)Nc1ccc2c(c1)OCCO2)c1ccccc1` (stereo not drawn), the B-score was 0.158. As for `COC(=O)c1c(NC(=O)CCN2CCOCC2)sc2c1CCCC2`, the B-score was 0.415.

For the compound `CN(C)CCCNc1c2c(c(C#N)c3nc4ccccc4n13)CCC2`, the B-score was -3.92 (active). In the case of `CC12CCC(C(=O)N(CCC#N)CCC#N)(CC1=O)C2(C)C` (stereo not drawn) it was 0.00852. As to `COC(=O)c1ccc(C2C3=C(Nc4nnnn42)c2ccccc2OC3)cc1` (stereo not drawn), the B-score was -2.33 (active).

For `C(=N\n1cnnc1)/c1cccnc1`, the B-score is -0.0308. On to `COc1ccc(C(C)=O)cc1COC(=O)Cn1cnc2ccccc2c1=O`, for which the B-score is 0.139. Next, `CCOc1ccccc1N=C1NC(=O)CS1`: 0.266. Take `OC(COc1cccc2ccccc12)CN1CCN(c2ccccn2)CC1` (stereo not drawn): the B-score was -0.255. Take `O=C(CCS(=O)(=O)c1ccccc1)Nc1nc2c(s1)CCCC2`: the B-score is 1.02. `Cc1ccc(NC(=O)C2CC(c3ccc(F)cc3)=NO2)cc1` (stereo not drawn): the B-score was 0.326.

`COc1ccccc1Cc1nc(-c2ccc(C)cc2)no1`: the B-score is 0.115. In the case of `COCCNCCOCCOc1cccc(OC)c1` it was 0.826; in that of `O=C(CCN1C(=O)c2ccccc2C1=O)Nc1ccncc1`, -0.0156. Next, `CCOC(=O)c1c(-c2ccc(C)cc2C)csc1NC(=O)CSc1nnnn1C`: -1.47 (active); `COC(=O)c1sc(=S)n(-c2ccccc2)c1N`: 0.339. In the case of `Cc1nc2sc(C(c3ccco3)N3CCC4(CC3)OCCO4)c(O)n2n1` (stereo not drawn) it was 0.231.

Consider `Cc1ccc(C)c2[nH]c(=O)c(CCNC(=O)CC(C)C)cc12`, for which the B-score is 0.426. With `CCC(=O)Nc1ccc2c(c1)nc(CCN1CCN(C)CC1)n2C`, the B-score was 0.254. In the case of `COc1ccc(Cl)cc1NC(=O)c1oc(C)nc1C` it was -0.215; in that of `O=C(CSc1nnnn1-c1ccc2c(c1)CCC2)Nc1ccc2c(c1)OCCO2`, -1.02. Take `COc1ccc(OC)c(C(=O)c2coc3ccc(OC)cc23)c1`: the B-score was -1.32. Turning to `Cc1n[nH]c(C)c1S(=O)(=O)N1CCCC(C(=O)NCC2COc3ccccc3O2)C1` (stereo not drawn), the B-score was 0.422. As for `O=C(Nc1ccncc1)c1c(F)cccc1F`, the B-score was -4.49 (active). Turning to `CN(C)CCOC(=O)C(c1ccccc1)C1(O)CCCC1` (stereo not drawn), the B-score was -11.9 (active).

On to `CC(C)N1C(=O)C2C(C(=O)NC3CCCCC3)C3C=CC2(O3)C1C(=O)NC1CCCC1` (stereo not drawn), for which the B-score is -0.055. In the case of `CCOC(=O)N1CCC(NC(=O)c2ccc3nc(N4CCOCC4)sc3c2)CC1` it was 0.0825; in that of `CC(=C1C(=O)c2ccccc2C1=O)N1CCN(c2ccccn2)CC1`, 0.0748; in that of `O=C(Cc1cccs1)N1CCCC(c2nc(-c3ccc(S(=O)(=O)N4CCCC4)cc3)no2)C1` (stereo not drawn), -2.63 (active).
